Sampled rows, rich in hits. Any-hit rate of the full collection: about 1.2%.
NOD2 RIPK2 PPI: blocks binding of human NOD2 to RIPK2. CHO BLA complementation NOD2-RIPK2, CCF4 ratio. inhibition, % at 4.98 µM. 0.38% of 360,000 active; in the data active means inhibition above about 21%;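 further: 0% = vehicle only and 100% = reference blocker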
Target sequence (O43353 whole entry, looked up): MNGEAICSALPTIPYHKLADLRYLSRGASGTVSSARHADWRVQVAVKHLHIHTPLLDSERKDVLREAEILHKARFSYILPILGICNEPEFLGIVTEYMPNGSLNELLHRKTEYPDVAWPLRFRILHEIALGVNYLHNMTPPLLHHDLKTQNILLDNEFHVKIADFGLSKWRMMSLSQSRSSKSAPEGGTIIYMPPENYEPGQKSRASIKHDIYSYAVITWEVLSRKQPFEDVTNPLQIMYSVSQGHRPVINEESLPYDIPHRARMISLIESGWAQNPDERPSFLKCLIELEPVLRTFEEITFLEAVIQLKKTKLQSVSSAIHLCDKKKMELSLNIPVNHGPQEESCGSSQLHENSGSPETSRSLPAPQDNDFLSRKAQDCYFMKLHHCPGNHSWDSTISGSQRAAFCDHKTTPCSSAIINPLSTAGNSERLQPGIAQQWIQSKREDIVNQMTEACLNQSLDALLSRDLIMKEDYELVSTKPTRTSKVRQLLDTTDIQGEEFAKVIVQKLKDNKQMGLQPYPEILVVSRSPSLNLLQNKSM
GC-A act: GC-A (human) enzyme activation; 0.14% of 370,000 active; activation, % at 10 µM; P16066; HEK293 GC-A cells, cGMP TR-FRET, EC30 ANP; 0% at EC30 ANP, 100% saturating ANP; AID 1671463; in the data active means activation above about 40%
Neddyl block: inhibitors of human cullin neddylation; P61081+Q13564; TR-FRET cullin neddylation, biochemical; inhibition, % at 25 µM; 0.58% of 360,000 active; in the data active means inhibition above about 36%
NPR2 activator: GC-B (human) receptor activation; HEK293-GC-B cells, CNP EC30, cGMP TR-FRET; 0% at EC30 CNP, 100% saturating CNP; activation, % at 10 µM; 0.11% of 370,000 active;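 active means activation at 10 µM reaching about 35% in either raw or pattern-adjusted values, limit read from the data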
TLR4-MyD88 BLA: inhibitors of human TLR4-MyD88 binding; O00206+Q99836; HeLa CL3-4 TLR4/MyD88 BLA complementation, FRET ratio; inhibition, % at 8.4 µM; 0.18% of 200,000 active; in the data active means inhibition above about 25%;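 further: 0% = vehicle and 100% = reference inhibitor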
TLR9-MyD88 inh: TLR9-MyD88 interaction inhibition; 0.21% of 340,000 active; Q9NR96+Q99836; inhibition, % at 4.98 µM; CHO BLA complementation TLR9-MyD88, CCF4 FRET ratio;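 active means inhibition above the mean over all tested compounds plus 3 SD, cut at about 21% in these data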;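 further: 0% = DMSO only wells and 100% = clavulanate BLA inhibitor control wells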
The depositor's hits bear a star.

`O=S(=O)(Nc1ccc(C(O)(C(F)(F)F)C(F)(F)F)cc1)c1cccs1` gave GC-A act -1 and NPR2 activator -3.
CCC(=O)Nc1nnc(-c2ccccn2)o1 was read as NOD2 RIPK2 PPI 0, GC-A act 2, Neddyl block 34, NPR2 activator 1, TLR4-MyD88 BLA 5 and TLR9-MyD88 inh -10.
`CC(=O)c1c(N)nc2n(c1=O)CCCCC2` gave NOD2 RIPK2 PPI 1, GC-A act -1, Neddyl block -2, NPR2 activator 112*, TLR4-MyD88 BLA 4 and TLR9-MyD88 inh -5.
`CCN(CC)CCCNc1oc(/C=C/c2ccccc2)nc1C#N` gave NOD2 RIPK2 PPI -8, GC-A act 6 and NPR2 activator 1.
For COc1ccc(-c2ccc3c(n2)sc2c(=O)[nH]c(=O)[nH]c23)cc1OC the results were TLR4-MyD88 BLA 0.
`C=CCN1C(=O)c2[nH]nc(-c3ccccc3)c2C1c1ccc(C)cc1` (configuration not stated) gave GC-A act -10 and NPR2 activator -14.
Screening COC(=O)C1=C(C)N(Cc2ccc(Br)cc2)C(=S)NC1c1ccccc1 (configuration not stated) returned GC-A act 7 and NPR2 activator -14.
`COc1ccc2oc(C(=O)OCC(=O)N(C)CC(=O)Nc3ccc(F)cc3)c(C)c2c1` gave NOD2 RIPK2 PPI -4, GC-A act -3, Neddyl block 47*, NPR2 activator -4 and TLR9-MyD88 inh -4.
Screening Cc1ccc(S(=O)(=O)Nc2ccsc2C#N)cc1 returned NOD2 RIPK2 PPI -11, GC-A act 3, Neddyl block -7, NPR2 activator 2 and TLR9-MyD88 inh 2.
For COc1ccc2nc(COC(=O)c3ccco3)c(C(C)=O)[n+]([O-])c2c1 the results were NOD2 RIPK2 PPI 12, GC-A act 2, Neddyl block 13, NPR2 activator 2, TLR4-MyD88 BLA -6 and TLR9-MyD88 inh 6.
COc1cccc(C2=CC(c3ccccc3)n3ncnc3N2)c1 (configuration not stated) was read as TLR4-MyD88 BLA 10.
Cc1ccc(C(=O)CCS(=O)(=O)c2ccc(Cl)cc2)cc1 was read as NOD2 RIPK2 PPI -5, GC-A act 52*, Neddyl block -5, NPR2 activator -10 and TLR9-MyD88 inh -8.
For CCOc1cc(/C=C2/C(=O)ON=C2C)ccc1OCc1ccccc1F the results were NOD2 RIPK2 PPI 1, GC-A act 43*, Neddyl block 4, NPR2 activator 40*, TLR4-MyD88 BLA 11 and TLR9-MyD88 inh 11.
Cc1cc(NC(=O)COC(=O)COc2ccc(C(=O)c3ccccc3)cc2)no1 was read as NOD2 RIPK2 PPI -6, GC-A act 64*, Neddyl block -7, NPR2 activator -1, TLR4-MyD88 BLA -1 and TLR9-MyD88 inh 8.
`CN(c1ccc(O)cc1)c1nc(O)c(C2=c3ccccc3=NC2=O)s1` gave NOD2 RIPK2 PPI 2, GC-A act 41*, Neddyl block -32, NPR2 activator -5 and TLR9-MyD88 inh -2.
Cc1cccc(OCc2nnc(SCC(=O)OC3CCCCC3)o2)c1 was read as NOD2 RIPK2 PPI -1, GC-A act 60*, Neddyl block 7, NPR2 activator -2, TLR4-MyD88 BLA 17 and TLR9-MyD88 inh 1.
`O=C(OC12CCCN(C1)/C(=C/c1cccnc1)C2)c1ccco1` (configuration not stated) gave GC-A act 3 and NPR2 activator 1.
Screening Cc1ccc(S(=O)(=O)c2nnn3c2nc(N2CCOCC2)c2ccccc23)cc1 returned NOD2 RIPK2 PPI -7, GC-A act 34, Neddyl block -55, NPR2 activator 38* and TLR9-MyD88 inh 9.
Screening CN(C)c1ccc(-c2nc3cnccn3c2Nc2ccc3c(c2)OCCO3)cc1 returned NOD2 RIPK2 PPI -5, GC-A act 9, Neddyl block 46*, NPR2 activator 1 and TLR9-MyD88 inh 0.
For O=C(NCc1ccccc1)O[C@H]1CC[C@@]23CCCN2C(=O)CCC[C@H]3C1 the results were GC-A act 2 and NPR2 activator -1.
Screening Nc1ncnc2c1ncn2[C@@H]1O[C@H](CNCc2cccc(C#Cc3ccccc3)c2)[C@@H](O)[C@H]1O returned NOD2 RIPK2 PPI 1, GC-A act 0, Neddyl block 52*, NPR2 activator -2 and TLR9-MyD88 inh -7.
For S=C(c1ccc(-c2ccc(Br)cc2)o1)N1CCOCC1 the results were NOD2 RIPK2 PPI 5, GC-A act 28, Neddyl block -23 and NPR2 activator 36*.
For CCOc1cccc(/C=N/Nc2ccc(S(=O)(=O)N(CC)CC)cn2)c1O the results were NOD2 RIPK2 PPI -6, GC-A act 7, Neddyl block 6, NPR2 activator 4, TLR4-MyD88 BLA 3 and TLR9-MyD88 inh -7.
For CC1CCN(c2ccc3c(c2)S(=O)(=O)c2cccc(C(=O)NC[C@@H]4CCCO4)c2C3=O)CC1 the results were NOD2 RIPK2 PPI 14, GC-A act 3, Neddyl block -95, NPR2 activator 7 and TLR9-MyD88 inh -1.
`N#C/C(=C/c1ccc(-c2ccc(S(N)(=O)=O)cc2)o1)C(=O)Nc1ccccc1` gave NOD2 RIPK2 PPI 17, GC-A act -8, Neddyl block 10, NPR2 activator -2, TLR4-MyD88 BLA -3 and TLR9-MyD88 inh 14.
O=C1OCCC1Sc1nnc(-c2ccc(Br)cc2)o1 (configuration not stated) was read as NOD2 RIPK2 PPI -7, GC-A act 66*, Neddyl block -9, NPR2 activator 23, TLR4-MyD88 BLA 0 and TLR9-MyD88 inh 0.
`Cc1ccc(C(=O)Nc2scc(-c3ccccc3)c2C(=O)O)cc1` gave NOD2 RIPK2 PPI 0, GC-A act 1, Neddyl block 41*, NPR2 activator 1 and TLR9-MyD88 inh -3.
CCN1C(=S)N[C@@H](c2ccccc2)C(C(=O)OC)=C1C was read as NOD2 RIPK2 PPI 2, GC-A act 35, Neddyl block -22, NPR2 activator 46* and TLR9-MyD88 inh 4.
Screening N#CC(c1ccccc1)c1ccc([N+](=O)[O-])cc1 (configuration not stated) returned NOD2 RIPK2 PPI 8, GC-A act -4, Neddyl block -28 and NPR2 activator -4.
`FC(F)(F)c1ccc(Cn2ccc3ccc(-c4ccc5ccn(Cc6ccccc6)c5c4)cc32)cc1` gave GC-A act -4 and NPR2 activator -3.
Screening O=S(=O)(c1ccc(F)cc1)N1CCN(C(=S)NC2CC2)CC1 returned NOD2 RIPK2 PPI -9, GC-A act 0, Neddyl block -25, NPR2 activator 3 and TLR9-MyD88 inh -1.
For CCOC(=O)[C@@]12CCCC=C1N(CCc1ccc(Cl)cc1)C(=O)[C@H]2CC(=O)N1CCN(C(=O)c2ccco2)CC1 the results were GC-A act 2 and NPR2 activator -1.
